Assay results taken from ChEMBL document CHEMBL3988442, “University of Dundee, Small-Polar-MMV Screening Library” (2021).
Hit rate of the full screen: of about 48,000 compounds, about 13,000 (27%) showed an effect of 50% or more. This is one part of the list.

Each compound was assayed on Wolbachia pipientis (assay: Anti-Wolbachia Cell-Based Screen). Settings: 5 µM.
Assay type: functional
Set-up: scale not given: in the data most compounds retested in dose-response had high values

In order of falling “Percent Effect” value:
1. CCc1ccc(NC(=O)CC2Cn3ncnc3NC2=O)cc1 (centres undefined)  123.1%
2. O=C(CC1Cn2ncnc2NC1=O)Nc1ccccc1 (centres undefined)  119.2%
3. COCCN1CCC(CNC(=O)C2(c3cccc(Cl)c3)CC2)C1 (centres undefined)  119%
4. COCCN1CCC(CNC(=O)C2(c3cccc(C)c3)CC2)C1 (centres undefined)  112.6%
5. COc1cccc(NC(=O)CC2Cn3ncnc3NC2=O)c1 (centres undefined)  110.1%
6. COCCN1CCC(CNC(=O)C2(c3cc(C)cc(C)c3)CC2)CC1  106.5%
7. O=C(CC1Cn2ncnc2NC1=O)Nc1cccc(C(F)(F)F)c1 (centres undefined)  102.6%
8. CCn1cnnc1CNC(=O)N1CCN(c2ccccc2Cl)CC1  101.2%
9. COc1ccccc1C1(O)CCCN(C(=O)c2ccnn2C(C)C)C1 (centres undefined)  100.6%
10. COc1ccccc1C1(O)CCCN(C(=O)c2cnc(SC)nc2)C1 (centres undefined)  97.81%
11. COc1ccccc1C1(O)CCCN(C(=O)c2csc(C(C)=O)c2)C1 (centres undefined)  80.49%
12. CCN(C)CC(C)Cn1cnc(-c2ccccc2)c1C (centres undefined)  25.31%
13. CC(O)c1cccc(-n2c(CCC(=O)O)nc3ccccc32)c1 (centres undefined)  17.57%
14. CC(=O)c1cc(C(=O)N2CCC3(CC2)Nc2ccccc2NC3=O)cs1  16.29%
15. COc1cccc(NC(=O)CNc2ccc(C(=O)N(C)C)c(Cl)c2)c1  14.49%
16. COC(=O)C1CN(CC(=O)Nc2cccc(OC)c2)c2ccccc21 (centres undefined)  10.48%
17. CN(Cc1cn2c(n1)CN(C(=O)c1cccn1C)CC2)Cc1ccco1  10.07%
18. COCCN1CCC(CNC(=O)C2(c3cc(C)cc(C)c3)CCC2)C1 (centres undefined)  8.369%
19. CCCc1cc(=O)[nH]c2nnc(SCC(=O)NC(C)(C)C)n12  7.571%
20. O=C(Nc1cccc(C(F)(F)F)c1)C1CC(=O)N(Cc2ccccn2)C1 (centres undefined)  6.876%
21. O=C(CN1C(=O)CCNC1=O)N1CCOC(c2ccc(Cl)c(Cl)c2)C1 (centres undefined)  6.471%
22. COc1ccccc1C(=O)N1CCC(O)(c2cccc(C)c2C)CC1  6.429%
23. CCN1CCCC(CNC(=O)C2(c3cccc(Cl)c3)CC2)C1 (centres undefined)  3.483%
24. CSCCCN1CCc2nc(N(C)C)nc(N3CCC(O)CC3)c2C1  3.21%
25. CC(C)CC(NC(=O)CSCC(N)=O)c1cccs1 (centres undefined)  3.191%
26. O=C(Nc1cccc(C(F)(F)F)c1)N1CCN(CCn2ccnc2)CC1  2.864%
27. COCCN1CCC(CNC(=O)C2(c3cccc(C)c3)CC2)CC1  2.355%
28. COc1ccccc1C1CCN(C(=O)c2ncccc2OC(C)C)C1 (centres undefined)  1.547%
29. CC(C)C(O)CNC(=O)Nc1cccc(-c2nccs2)c1 (centres undefined)  0.8901%
30. O=C(CN1C[C@H]2CC[C@@H]1CN(Cc1ccccn1)C2)Nc1ccccc1  0.8626%
31. COCCN1CCC(NC(=O)C2(c3cc(C)cc(C)c3)CC2)CC1  0.6832%
32. O=C(CN1CCC(Nc2ncccn2)CC1)Nc1ccccc1  -0.5486%
33. CN(C)S(=O)(=O)N1CCN(CC2CCOc3ccccc3C2)CC1 (centres undefined)  -1.148%
34. CCC(CC)N(Cc1cc(=O)n(C)c(=O)n1C)C1CC1  -2.422%
35. CCc1ccc(C(=O)Nc2ccc(CC3CC(=O)NC3=O)cc2)s1 (centres undefined)  -2.558%
36. Cc1nc(C)c(CNCc2nnc3n2CCCC3C(F)(F)F)s1 (centres undefined)  -2.721%
37. CSc1ncc(C(=O)N2CCC(O)(CN3CCOCC3)C(C)(C)C2)cn1 (centres undefined)  -3.216%
38. COc1cccc(OCc2nnc3n2N=C(C(C)(C)C)CS3)c1  -3.476%
39. COc1ncc(C(=O)N2CCC3(CC2)C(=O)Nc2ccccc23)cn1  -4.36%
40. O=C(NCCc1cccs1)N1CCCC1CCCO (centres undefined)  -4.53%
41. CC(C)c1nc2n(n1)CC(NCc1nc(-c3cccnc3)no1)CC2 (centres undefined)  -4.778%
42. O=C(c1cc(F)cc(Cl)c1)N1CCN(CCO)[C@@H]2CS(=O)(=O)C[C@@H]21  -9.741%
43. CCn1cnnc1CNC(=O)N1CCOC(c2ccccc2Cl)C1 (centres undefined)  -10.89%
44. CCc1ccc(C(=O)Nc2ccc(CC3CC(=O)NC3=O)cc2)cc1 (centres undefined)  -15.63%
45. COc1ccccc1[C@@H]1CN(Cc2csc(C(C)=O)c2)C[C@H]1C(=O)O  -15.68%
46. CCn1cnnc1CNC(=O)N1CCOC(c2ccc(Cl)cc2)C1 (centres undefined)  -28.88%
47. CC(C)CC(O)C1CCN(C(=O)c2ccc(C(F)(F)F)nc2O)CC1 (centres undefined)  -33.24%
48. CN1CCC2(CC1)CN(CC1CC1)CC21CCNC1=O.O=C(O)C(F)(F)F.O=C(O)C(F)(F)F (centres undefined)  -40.68%
49. Cc1cc(CN2CCCC(CNC(=O)Cn3cccn3)C2)oc1C (centres undefined)  -41.99%
